# Six1-Eya2 blk – Six1/Eya2 interaction inhibition. AlphaScreen GST-Six1/His-Eya2 binding, biochemical; active compounds read low. activity change, % (concentration not given with the values). 360,000 tested, 0.56% active; in the data active = activity change below about -65%; inconclusive = mostly about -30% to -63%
#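 Six1/Eya2 binding was read as AlphaScreen signal after compounds were pinned into GST-Six1 plus His-tagged Eya2 (5X stock 250/500 nM) in pH 8.0 Tris/NaCl/TCEP buffer, beads added, then incubated 1 h, 37 C, dark.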
# IL1B secr inh – blocks inflammasome-driven IL-1 beta release | activity change, % at 57.5 µM | THP-1 LPS/ATP IL-1B secretion, AlphaLISA, 16 h; active compounds read low | 360,000 tested, 4.7% active | AID 743279; in the data active = activity change below about -50%; inconclusive = mostly about -30% to -49%
#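 THP-1 cells pretreated 1 hr with compounds (up to 57.5 uM final), then stimulated with LPS (250 ng/mL final) plus ATP (1.25 mM final); secreted IL-1B measured by AlphaLISA after 16 hr, decreased signal indicating inhibition.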
# TDP1 cell noCPT – qHTS for Inhibitors of human tyrosyl-DNA phosphodiesterase 1 (TDP1): qHTS in cells in absence of CPT; AID 686978, 2013; Potency, µM (doses to about 46.2 µM), without a hit: top-dose activity change, negative = growth inhibition, usual class: inhibitors; DT40 Tdp1-/- hTDP1 cells, no CPT, ATP luminescence, 48 h; 420,000 tested, 15% active; note: potency is the fitted concentration of half-maximal effect; nearly all actives have a fitted effect of over 55% in size
#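 A cellular qHTS used chicken DT40 cells lacking endogenous Tdp1 but carrying stably transfected human TDP1. Compounds were applied without camptothecin, and cell growth kinetics were judged by ATP-dependent luminescence after ≥48 hr.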
# CtBP-E1A blk – CtBP/E1A binding inhibition. AlphaScreen GST-E1A/His-CtBP binding, 1536-well; active compounds read low. activity change, % (no concentration beside the values). 340,000 tested, 0.49% active. AID 651724; in the data active = activity change below about -65%; inconclusive = mostly about -30% to -63%
#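 In 5 uL wells, 23 nL compound meets equimolar GST-E1A and His-CtBP (5X stock 125 nM each) for 2 h, 37 °C. Beads (5X, 50 ug/mL) then 1 h, 37 °C, dark.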
# TDP1 block – TDP1 (human) enzyme inhibition | AID 485290 | 350,000 tested, 0.28% active | Q9NUW8 | recombinant TDP1, AlphaScreen DNA substrate cleavage | Potency, µM (highest dose often 130 µM), inactives show at the highest dose activity change, negative = inhibition, actives largely listed as inhibitors; note: potency is the fitted concentration of half-maximal effect; nearly all actives have a fitted effect of over 40% in size
# Target sequence (Q9NUW8 whole entry, looked up): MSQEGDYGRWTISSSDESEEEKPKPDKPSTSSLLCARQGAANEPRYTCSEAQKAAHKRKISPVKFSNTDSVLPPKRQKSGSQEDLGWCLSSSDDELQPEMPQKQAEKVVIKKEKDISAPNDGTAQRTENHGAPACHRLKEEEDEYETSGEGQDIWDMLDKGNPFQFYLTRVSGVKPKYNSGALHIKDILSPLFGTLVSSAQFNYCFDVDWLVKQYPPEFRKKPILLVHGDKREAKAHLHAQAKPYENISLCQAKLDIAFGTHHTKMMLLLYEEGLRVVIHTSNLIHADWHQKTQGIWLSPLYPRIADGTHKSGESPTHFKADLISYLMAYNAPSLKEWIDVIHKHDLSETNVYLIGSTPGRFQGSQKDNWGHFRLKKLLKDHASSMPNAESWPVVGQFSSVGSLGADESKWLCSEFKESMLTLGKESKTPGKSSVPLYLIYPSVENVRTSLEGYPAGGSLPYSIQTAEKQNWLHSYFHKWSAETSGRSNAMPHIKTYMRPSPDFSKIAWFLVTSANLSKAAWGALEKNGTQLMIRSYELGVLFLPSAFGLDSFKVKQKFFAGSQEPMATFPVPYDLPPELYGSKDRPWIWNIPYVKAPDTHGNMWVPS
#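 Recombinant human Tdp1 (E. coli-expressed, 1 nM final) preincubated with compounds 15 min at room temperature, then 5'-biotin/3'-phosphotyrosine-FITC DNA substrate (15 nM final) added for 5 min. AlphaScreen beads (10 ug/ml final) added 10 min; cleavage lowers signal.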
# DT40 TDP1 CPT – growth inhibition of DT40 Tdp1-/-;hTDP1 cells with camptothecin (screen for TDP1 inhibitors) | chicken DT40 Tdp1-/-;hTDP1 cells + 20 nM CPT, ATP luminescence, 48 h | AID 686979 | 420,000 tested, 12% active | Potency, µM (titrated, usually from 46.2 µM), without a hit: at the top dose activity change, negative = growth inhibition, hits mostly inhibitors; note: potency is the fitted concentration of half-maximal effect; nearly all actives have a fitted effect of over 55% in size
#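 Cell growth measured by CellTiter-Glo luminescence after a minimum 48 h, 37 C compound exposure with 20 nM CPT in Tdp1-knockout DT40 cells stably expressing hTDP1, seeded 400/well; qHTS titration format.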
# Active calls of the source: *; ? = inconclusive; nt = not tested or not shown; ! = not confirmed by another sample. Sampled rows, rich in hits. Any-hit rate of the full collection: about 18%. Unless noted, calls come from the whole dose curve; as a rule, active = well fitted curve in the direction sought with a large enough effect; inconclusive = small, poorly fitted or top-dose-only effect, or another doubt; inactive = no such curve, though single readings can be large; an effect the other way counts as inactive or inconclusive. % is set by controls: 0 for no effect and ±100 for the full control effect.
SMILES,Six1-Eya2 blk,IL1B secr inh,TDP1 cell noCPT,CtBP-E1A blk,TDP1 block,DT40 TDP1 CPT
COc1ccc(CCc2ccnc3ccccc23)cc1,-1.3,-62.2*,20.6µM*,11.2,nt,?
Cc1ccc(-c2nn(C)c(=O)c3ccccc23)cc1S(=O)(=O)NCCN(C)C,-7.3,-7.6,?,-6.3,0.0%,0.8%
CC(=O)CCc1oc2ccccc2c1-c1ccccc1,43.1,-0.1,-14.4%,35.0,-5.8%,-4.9%
CC(C)(C)n1cnc2cc(NC(=O)c3ccc(Cl)cc3)ccc21,-0.4,?,?,4.3,3.8%,?
Cc1ccc(OCC(=O)N2CCN(C(=O)c3cccs3)CC2)cc1,3.5,-15.9,-19.4%,-0.4,0.0%,-9.5%
Cc1ccc2nc(-c3cccc(Br)c3)c(Cc3ccccc3)n2c1,-10.1,-0.6,?,-7.4,nt,25.9µM*
Cc1ccc(S(=O)(=O)N(C(=O)c2ccncc2)c2ccc(OC(=O)c3ccncc3)c3ccccc23)cc1,-11.0,-78.8*,5.17µM*,4.6,7.9%,2.59µM*
COCCn1c(C)cc(O)c(C(c2ccc(C)cc2)N2CCCCC2)c1=O (configuration not stated),nt,nt,16.4%,nt,-2.7%,8.0%
CC(=O)Nc1ccc(C=CC=Cc2cccc([N+](=O)[O-])c2)cc1,-11.2,-96.6*,?,14.1,nt,29.1µM*
CCc1ccc(NC(=O)c2cnn(-c3c(C)cccc3C)c2C2CCNCC2)cc1,nt,nt,23.1µM*,nt,2.1%,?
O=C(N=C1SC2CS(=O)(=O)CC2N1c1ccc(Cl)c(Cl)c1)C1CCCO1 (configuration not stated),3.6,14.3,18.5%,0.1,4.0%,2.5%
Cc1ccc2oc(=O)n(CCNC(=O)Nc3ccc(C)c(F)c3)c2c1,nt,nt,23.1µM*,nt,7.0%,?
O=C(COC(=O)c1cccs1)NCCCc1ccccc1,-0.5,5.2,0.1%,-1.8,7.1%,2.8%
CC(C)n1cc(/C(N)=N/O)c(=O)n(Cc2ccccc2)c1=O,1.1,4.9,-2.3%,nt,0.0%,0.1%
COc1ccccc1NC(=O)CSC1=Nc2ccccc2C2=NC(CCC(=O)NCc3cccs3)C(=O)N12 (configuration not stated),nt,nt,?,nt,4.4%,?
COc1cc(C(=O)Nc2ccc3c(c2)Cc2ccccc2-3)cc(OC)c1OC,-2.3,0.0,?,nt,0.0%,-21.6%
COC1=C(Nc2ccc(OC)cc2)C(=O)C(OC)=C(Nc2ccc(OC)cc2)C1=O,-3.9,-14.5,-12.3%,-10.5,nt,6.1%
C/C(O)=C(\N=Nc1cc(C)ccc1O)C(N)=O,-6.6,30.2,20.6µM*,nt,8.4%,?
Cc1ccc(SCC(=O)Nc2ccc(N3CCN(C)CC3)c(F)c2)c(C)c1,-15.4,-20.0,16.4µM*,nt,5.4%,20.6µM*
COc1ccc(S(=O)(=O)N2CCN(CC(=O)Nc3c(C)n[nH]c3C)CC2)cc1OC,13.0,-3.3,1.6%,-4.5,0.9%,9.5%
C=CCNC(=O)/C(C#N)=C/c1ccc2c(c1)OCCO2,7.1,-19.9,-30.0%,0.0,-3.8%,11.6%
COc1cccc(-c2cncnc2NCCc2c[nH]c3ccc(OC)cc23)c1,nt,nt,20.6µM*,nt,nt,23.1µM*
Cc1nc2cc(-c3cccc(F)c3)nn2c(C)c1CCC(=O)NCCc1ccccc1,nt,nt,?,nt,3.5%,25.9µM*
Cc1ccc(-n2c(=O)c3c(cnn3C)n(Cc3ccccc3F)c2=O)cc1,nt,nt,-28.6%,nt,8.8%,18.4µM*
COc1ccc(/C=C2\CCCC(C(=O)C(F)(F)F)=C2O)cc1OC,nt,nt,nt,nt,6.2%,nt
SMILES,Six1-Eya2 blk,IL1B secr inh,TDP1 cell noCPT,CtBP-E1A blk,TDP1 block,DT40 TDP1 CPT
Cc1[nH]c(C)c(C(=O)O)c1CNC1CCCCC1C (configuration not stated),nt,nt,nt,nt,2.2%,nt
c1ccc2c(CCNc3ncnc4nc[nH]c34)c[nH]c2c1,-3.7,72.8,11.6µM*,4.7,2.6%,6.51µM*
Brc1ccccc1OCCCCn1cnc2ccccc21,3.2,-84.5*,10.3µM*,-9.5,5.5%,4.11µM*
Clc1ccc(CNc2ncnc3onc(-c4ccc(Cl)cc4)c23)cc1,nt,nt,18.4µM*,nt,1.3%,?
C=C1NN(CC#N)C(=O)N1c1ccc(OCc2ccccc2)cc1,nt,nt,?,nt,nt,8.1%
C[n+]1ccc(CO)cc1,nt,nt,-12.8%,nt,nt,-4.0%
CCOC(=O)C(CC)Sc1ccc2nnc(-c3cccnc3)n2n1 (configuration not stated),-6.2,26.7,?,3.2,2.5%,14.1µM*!
CC(C)(C)OC(=O)NNC(=O)c1cccs1,4.3,30.3,30.1%,-5.5,2.6%,-3.8%
C/C(=N\NC(=O)CNC(=O)C(c1ccccc1)c1ccccc1)c1ccc(C(C)(C)C)cc1,-0.4,7.4,16.4µM*,-0.5,0.0%,16.4µM*
Cc1cccnc1NC(=O)C1CCCN1S(=O)(=O)c1ccc(Cl)cc1 (configuration not stated),24.5,-1.6,-11.7%,-9.6,4.0%,-4.5%
CCOC(=O)c1c(-c2ccccc2)oc2ccc(NS(=O)(=O)c3cc(C)c(C)cc3C)cc12,nt,nt,10.3µM*,nt,nt,18.4µM*
COc1ccc2cc3cc(C(=O)NCCC(C)C)oc3nc2c1,0.1,-25.2,-22.3%,1.4,nt,-4.5%
Cc1ccc(S(=O)(=O)N(C(=O)c2ccncc2)c2ccc(OC(=O)c3ccncc3)c3ccccc23)c(C)c1,-10.6,42.1,3.66µM*,-1.8,7.9%,4.61µM*
CC(=O)C1=C(C)NC(SCC(N)=O)=C(C#N)C1C (configuration not stated),0.0,0.0,-19.5%,5.0,4.9%,-29.1%
O=C(COc1ccccc1O)Nc1ccccc1Cl,-0.5,11.9,10.9%,4.3,6.7%,-12.8%
COc1c(F)c(F)c(C(=O)Nc2ccc(N3CCN(C(C)=O)CC3)c(Cl)c2)c(F)c1F,7.0,-4.3,?,19.3,3.6%,?
Cc1cc(C)n(-c2nc(C)nc(NCc3ccccc3)n2)n1,-1.1,15.1,18.4µM*,-6.5,2.3%,25.9µM*

# Source: PubChem BioAssay (National Center for Advancing Translational Sciences (NCATS))
